This passage reports INHIBITION results from ChEMBL document CHEMBL4513216, “Probing the Open Global Health Chemical Diversity Library for Multistage-Active Starting Points for Next-Generation Antimalarials” (ACS Infect Dis, 2020).

The structures appear in SMILES notation. Screen size: about 69,000 compounds; about 8,600 (12%) showed an effect of 50% or more. The full list was thinned out, with strong results kept by preference.

The assay deals with Plasmodium berghei. The experiment in a line: Screen against P. berghei liver stage (PbLuc), transformed with Luciferase, at 10uM. The class given is functional, HepG2. To be noted: tested at 10 uM.
For the molecule `CC1CN(C)CCN1C(=O)c1cnc2onc(CC(C)(C)C)c2c1` (stereo not given), the INHIBITION stood at 53.9%.
The figure for `CN(Cc1ccncn1)C(=O)CCc1[nH]nc2c1CCCC2` is 33.9%; for `CC(C)c1ncc2c(n1)CN(CCCc1nc3ccccc3o1)CC2` it is 40.9%.
Regarding `Cc1cc(C[C@@H]2CCC[C@H]2NCc2cccc(F)c2F)on1`, the INHIBITION was found to be 15.9%.
For the molecule `CC1c2ncc(CNC(=O)C3CC3)n2CCN1Cc1ccncc1` (stereo not given), the INHIBITION is given as 6.55%.
Regarding `Cn1cccc1C(=O)NCc1cn2c(n1)CN(C(=O)c1ccsc1)CC2`, the INHIBITION is reported as 61.1%.
For the molecule `CCc1ccc(C(=O)N2CCC(c3nncn3CC)CC2)o1`, the INHIBITION is 28.1%.
With `O=C(NCC1CC1)C1CSCN1S(=O)(=O)c1ccccc1F` (stereo not given), the INHIBITION is given as 26.6%.
As to `COc1ccc(-c2cc(C3CCCCCN3S(C)(=O)=O)on2)cc1` (stereo not given), the INHIBITION is 12.725%.
Under `Cc1noc(C2CCCCN2C(=O)NCc2ccco2)n1` (stereo not given) stands 26.4%; under `COC(=O)CCC(=O)N1CCc2nc(C(=O)N3CCOCC3)sc2CC1`, -4.99%.
The figure for `CCCOC(C)Cn1ccc2[nH]c(=O)c(C#N)cc2c1=O` (stereo not given) is 71.8%.
In the case of `CNC(=O)C1CCN(c2cc(C3CCNCC3)nc(C)n2)C1` (stereo not given), the INHIBITION was found to be 26.4%.
`CCN1CC2(CC1=O)CN(Cc1cnn(C)c1)CCN(C(=O)N(C)C)C2` (stereo not given): the INHIBITION is recorded as 20.9%.
The figure for `O=C(C1=CCCCC1)N1CCC2(CC1)COC(COc1ccccn1)C2` (stereo not given) is 3.41%; for `COCCN1CC[C@@H]2CN(Cc3nccn3C)C[C@@H]2C1` it is 28.7%; for `O=C(c1cccs1)N1CCOCC2(C1)CN(c1ccccc1)C(=O)CO2` (stereo not given) it is -8.28%.
`CCc1[nH]c2ccc(CNC(=O)Cc3c(C)nc(N)nc3C)cc2c1C`: the INHIBITION is recorded as 43.9%.
As for `CNc1nc2cn(CCc3ccc(C)cc3)c(=O)c-2c[nH]1`, the INHIBITION amounted to 3.52%.
The figure for `c1cc(CN2CCC[C@@H](Cn3nnc(-c4cnccn4)n3)C2)ccn1` is 18.285%; for `O=C(Nc1ccccc1N1CCOC1=O)N1CCSCC1` it is 52.2%; for `COc1ccccc1CCNS(=O)(=O)N1CCOCC1` it is 8.38%.
On to `COc1ccc(C(N)=O)cc1NCc1noc(-c2ccsc2)n1`, for which the INHIBITION is on record as 9.06%.
The figure for `Cc1cc(C(F)(F)F)nn1CCCNC(=O)C1CCCC1` is 43.2%; for `Cc1csc(N2CCCN(C3Cc4ccccc4C3)CC2)n1` it is 73.9%; for `CN1CC2(CCCCN2C(=O)c2ccsc2)CC1=O` (stereo not given) it is 35.8%.
Under `Cc1cccc(CNC(Cc2ccsc2)c2nc(C)c(C)s2)n1` (stereo not given) stands 91.6%.
In the case of `O=C(NCc1ccncc1)N1CCSCC1c1ccc(Cl)cc1` (stereo not given), the INHIBITION was -23.2%.
Under `Cc1ccc(OCCC(=O)N2CCC(c3nncn3C)CC2)c(C)c1` stands -17%.
Under `CCn1cnnc1CNC(=O)NC(C)C(C)C` (stereo not given) stands 10%.
Under `CCc1nc(CNC2CCN(c3ccc(OC)cc3)CC2)cs1` stands 34%.
In the case of `CCN(Cc1cn(CC2CCNCC2)nn1)CC1CCCO1` (stereo not given), the INHIBITION is reported as -16.3%.
Under `CC(=O)N1[C@H](CN(C)C)C[C@@H]2CN(C(=O)c3occc3C)CC[C@@H]21` stands 12.4%; under `CS(=O)(=O)N1CCCC12CCCN(C(=O)c1ccc3c(c1)OCO3)C2` (stereo not given), -1.15%; under `Cc1ccc(C(=O)N2CCCC(Cn3cc(C(C)(C)N)nn3)C2)s1` (stereo not given), 64%.
On to `Cc1ccc(C(=O)N2CCCC(N(C)C(=O)OC(C)(C)C)C2)o1` (stereo not given), for which the INHIBITION came to 37.8%.
The figure for `COC(=O)N1CCc2ccccc2C1C(=O)NCc1nc(C)no1` (stereo not given) is 43.4%.
Regarding `CS(=O)(=O)N1CCCCC12CCCN(Cc1nccs1)C2` (stereo not given), the INHIBITION was 60.3%.
Under `O=C(c1ccc(Cl)cc1)N1CCC(N2CCCNC2=O)CC1` stands 40.8%; under `O=C(CCc1cccs1)Nc1ccnn1C1CCS(=O)(=O)C1` (stereo not given), 22.6%; under `Cc1ccnc(C2CCN(C(=O)c3cnn(C)c3)C2)n1` (stereo not given), 48.4%.
Under `c1coc(-c2nc(CNCCn3cccn3)cs2)c1` stands 21.5%.
The figure for `CCCc1nnc(SCc2cc(=O)n3c4c(sc3n2)CCCC4)[nH]1` is -4.35%; for `CS(=O)(=O)CC(=O)N1C[C@H]2CCC[C@@]2(COc2ccccn2)C1` it is -0.453%; for `C[C@@H](CO)NC(=O)c1ccc2nc(NS(C)(=O)=O)sc2c1` it is 54.2%.
As to `Cc1cc(N2CCC(CO)(CC3CCCCO3)CC2)c2ccccc2n1` (stereo not given), the INHIBITION came to 47.6%.
Consider `CCCN1CCc2nc(SCc3ccc(F)cc3)[nH]c(=O)c2C1`, for which the INHIBITION is recorded as 20%.
Under `O=C(c1nn[nH]c1Nc1ccc(Cl)cc1)N1CCCCCC1` stands 72%; under `Cc1ccc(C(=O)N2CCCC(c3cc(C(F)(F)F)[nH]n3)C2)o1` (stereo not given), 54.4%; under `Cc1noc(C)c1CNC(=O)N1CCC(CO)CC1`, 11.8%.
The figure for `Cc1ccsc1CN(C)c1cc(N2CCCC2CO)ncn1` (stereo not given) is 18.6%; for `CC(=O)N1CCc2[nH]cnc2C12CCN(C(=O)CCn1cccn1)CC2` it is 35.2%.
As for `CN(CC(=O)N(CCC#N)c1ccccc1)C1CCc2ccccc21` (stereo not given), the INHIBITION is 28.9%.
For the molecule `c1ccc(COC[C@]23COC[C@H]2CN(c2ncccn2)C3)nc1`, the INHIBITION was 53%.
With `Cn1ccc2c(ccn2CC(=O)Nc2ccc(Br)cc2)c1=O`, the INHIBITION is given as 63.5%.
